These results are taken from PubChem BioAssay (EPA / NIEHS).

The source made the active and inactive calls. How the source made its calls: active means hit-call score of the fitted dose curve at least 0.9, where 1 is the maximum; inactive means score below 0.9.

Assay [1] can be described thus: ATG_DR4_LXR_CIS: Attagene CIS-FACTORIAL HepG2 Assay for human Liver X Receptor (LXR), DR4 submotif (AID 2282929). The settings on record: HepG2 Attagene DR4 cis-reporter, mRNA transcription; AC50: actives raise or lower the signal unless noted; outcome: actives raise or lower the signal unless noted. Summed up: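 After transient transfection with multiplexed cis-promoter reporter units, HepG2 cells received test chemicals for 24 h. Reporter mRNA induction, detected by fluorescence after RT-PCR and capillary electrophoresis, was scored relative to DMSO.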

The target of assay [2] is Aryl hydrocarbon receptor (Homo sapiens) (UniProt P35869). In words: ATG_Ahr_CIS: Attagene CIS-FACTORIAL HepG2 Assay for human Aryl Hydrocarbon Receptor (Ahr) (AID 2282930). The settings on record: HepG2 AhR cis-factorial reporter transcription; actives raise or lower the signal. A digest of the protocol:
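Reporter mRNA levels, quantified by RT-PCR and fluorescent capillary electrophoresis, reflect endogenous AhR transcriptional activity in HepG2 cells carrying transfected cis-promoter reporter constructs. Readout at 24 h post-dose; gain or loss fitted against DMSO baseline.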

Assay [3] is described as follows: ATG_AP_1_CIS: Attagene CIS-FACTORIAL HepG2 Assay for human Activator Protein 1 (AP-1) (AID 2282931). The settings on record: HepG2 Attagene cis-factorial AP-1 reporter mRNA; actives raise or lower the signal. A digest of the protocol:
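After 24 h incubation with test chemical, RNA from transfected HepG2 cells was reverse-transcribed, amplified, fluorescently labelled and digested before capillary electrophoresis. Reporters were driven by cis-regulatory promoters; activity fitted bidirectionally versus DMSO.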

A short description of assay [4]: ATG_AP_2_CIS: Attagene CIS-FACTORIAL HepG2 Assay for human Activator Protein 2 (AP-2) (AID 2282932). The settings on record: HepG2 AP-2 cis-reporter, Attagene transcription factor profiling; AC50: actives raise or lower the signal unless noted; outcome: actives raise or lower the signal unless noted. A digest of the protocol: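 Transiently transfected HepG2 cells are exposed to chemical for 24 h. Reporter transcripts are then measured as fluorescence following RT-PCR and capillary separation, and gain- or loss-of-signal is fitted relative to DMSO.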

The nature of assay [5]: ATG_BRE_CIS: Attagene CIS-FACTORIAL HepG2 Assay for human Bone Morphogenetic Protein (BMP) Response Element (BRE) (AID 2282933). The settings on record: HepG2 BMP response element reporter, Attagene transcription factor profiling; actives raise or lower the signal. Summed up:
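Endogenous transcription factor activity at a BMP response element was monitored in transfected HepG2 cells 24 h after dosing. Fluorescent RT-PCR products were resolved by capillary electrophoresis, and activity was fitted in both directions versus DMSO.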

The target of assay [6] is Retinoic acid receptor alpha (Homo sapiens) (UniProt P10276). Briefly: ATG_DR5_RAR_CIS: Attagene CIS-FACTORIAL HepG2 Assay for human Retinoic Acid Receptor Alpha (RARE), DR5 submotif (AID 2282934).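 On AC50: reporter responds to endogenous RAR alpha beta and gamma in HepG2 not RARA alone.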 The settings on record: HepG2 Attagene cis-factorial RARE DR5 reporter, mRNA; actives raise or lower the signal. Summed up:
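Reporter transcripts from a DR5-regulated unit, measured via RT-PCR plus capillary electrophoresis, reflect endogenous RAR activity in transiently transfected human HepG2 liver cells. Exposure lasted 24 h; gain or loss of signal scored against DMSO.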

The target of assay [7] is Transcription factor E2F1 (Homo sapiens) (UniProt Q01094). Briefly: ATG_E2F_CIS: Attagene CIS-FACTORIAL HepG2 Assay for human E2F Transcription Factor 1 (AID 2282935). The settings on record: HepG2 Attagene cis-reporter, E2F reporter RNA transcripts; actives raise or lower the signal. Summed up: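 Fluorescent RT-PCR products, digested with HpaI for 2 h at 37 C, are separated by capillary electrophoresis. Source RNA comes from transfected HepG2 cultures treated for 24 h.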
Sequence of Transcription factor E2F1 (Homo sapiens) (Q01094 whole entry, looked up): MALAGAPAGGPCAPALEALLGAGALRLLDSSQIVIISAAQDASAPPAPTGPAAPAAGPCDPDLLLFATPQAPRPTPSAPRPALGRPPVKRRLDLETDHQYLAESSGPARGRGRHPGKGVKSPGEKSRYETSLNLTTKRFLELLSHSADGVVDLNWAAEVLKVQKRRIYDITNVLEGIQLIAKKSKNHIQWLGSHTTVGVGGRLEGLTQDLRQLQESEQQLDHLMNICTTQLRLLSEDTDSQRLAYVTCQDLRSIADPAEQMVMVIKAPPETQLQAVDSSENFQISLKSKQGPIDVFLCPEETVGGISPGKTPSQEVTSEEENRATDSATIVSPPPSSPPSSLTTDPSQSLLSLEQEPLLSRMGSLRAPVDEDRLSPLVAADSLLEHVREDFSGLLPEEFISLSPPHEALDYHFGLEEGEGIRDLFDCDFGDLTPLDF

Assay [8] in a line: ATG_E_Box_CIS: Attagene CIS-FACTORIAL HepG2 Assay for human Enhancer Box (E-box) (AID 2282936). The settings on record: HepG2 E-box cis-reporter transcription, actives raise or lower the signal. A digest of the protocol:
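Fluorescent reporter fragments separated by capillary electrophoresis gave the signal; mRNA came from HepG2 cells transfected with cis-element reporters and treated 24 h. Curves fitted bidirectionally relative to DMSO controls.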

Assay [9] is described as follows: ATG_M_61_CIS: Attagene CIS-FACTORIAL HepG2 Assay for M61 Transcription Factor (Internal Marker) (AID 2282937). The settings on record: HepG2 Attagene CIS-FACTORIAL M61 internal marker reporter; actives raise or lower the signal. Summed up: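 Using transiently transfected HepG2 liver cells, reporter transcript levels were assessed 24 h post-dosing by RT-PCR and capillary electrophoresis. Changes in either direction were fitted relative to DMSO controls.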

Assay [10] in a line: ATG_EGR_CIS: Attagene CIS-FACTORIAL HepG2 Assay for human Early Growth Response 1 (EGR1) (AID 2282938). The settings on record: HepG2 Attagene CIS-FACTORIAL EGR reporter mRNA; actives raise or lower the signal. Summed up:
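Fluorescent capillary-electrophoresis signal of reporter cDNA fragments serves as read-out. HepG2 cells bear transiently transfected cis-promoter reporter units and are exposed 24 h; gain- or loss-of-signal is fitted against DMSO.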

A short description of assay [11]: ATG_M_19_CIS: Attagene CIS-FACTORIAL HepG2 Assay for M19 Transcription Factor (Internal Marker) (AID 2282939). The settings on record: HepG2 Attagene CIS-FACTORIAL M19 internal marker reporter; actives raise or lower the signal. Summed up: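 Background-control endpoint from a multiplexed HepG2 reporter panel. Cells carrying cis-regulated reporter constructs are treated 24 h, then reporter transcripts are amplified, fluorescently labelled and sized by capillary electrophoresis. DMSO defines baseline.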

The nature of assay [12]: ATG_ERE_CIS: Attagene CIS-FACTORIAL HepG2 Assay for Estrogen Response Element (ERE) (AID 2282940). The settings on record: HepG2 ERE cis-reporter, Attagene RNA transcript; actives raise or lower the signal. Summed up:
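Cells used were human hepatoma HepG2, transfected with multiple reporter transcription units under cis-regulatory promoters. Reporter mRNA, read 24 h post-dosing via fluorescent RT-PCR products on capillary electrophoresis, was fitted bidirectionally relative to DMSO.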

Assay [13] is described as follows: ATG_Ets_CIS: Attagene CIS-FACTORIAL HepG2 Assay for human Erythroblast Transformation Specific (ETS) (AID 2282941). The settings on record: HepG2 ETS cis-reporter transcription; AC50: actives raise or lower the signal unless noted; outcome: actives raise or lower the signal unless noted. Summed up:
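RT-PCR/capillary electrophoresis fluorescence read-out of reporter mRNA; HepG2 transient multi-reporter transfection; 24 h compound exposure; gain or loss of signal fitted bidirectionally relative to DMSO.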

For assay [14], the target named is Hepatocyte nuclear factor 3-beta (Homo sapiens) (UniProt Q9Y261). Briefly: ATG_FoxA2_CIS: Attagene CIS-FACTORIAL HepG2 Assay for human Forkhead box A2 (FOXA2) (AID 2282942). The settings on record: HepG2 cis-reporter transcription factor activity, 24 h; actives raise or lower the signal. A digest of the protocol: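 Fluorescence signal of reporter cDNA fragments, separated by capillary electrophoresis, reflects endogenous transcription factor activity in transfected HepG2 after 24 h. Both increases and decreases fitted against DMSO.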
Sequence of Hepatocyte nuclear factor 3-beta (Homo sapiens) (Q9Y261 whole entry, looked up, the tested form may be a part): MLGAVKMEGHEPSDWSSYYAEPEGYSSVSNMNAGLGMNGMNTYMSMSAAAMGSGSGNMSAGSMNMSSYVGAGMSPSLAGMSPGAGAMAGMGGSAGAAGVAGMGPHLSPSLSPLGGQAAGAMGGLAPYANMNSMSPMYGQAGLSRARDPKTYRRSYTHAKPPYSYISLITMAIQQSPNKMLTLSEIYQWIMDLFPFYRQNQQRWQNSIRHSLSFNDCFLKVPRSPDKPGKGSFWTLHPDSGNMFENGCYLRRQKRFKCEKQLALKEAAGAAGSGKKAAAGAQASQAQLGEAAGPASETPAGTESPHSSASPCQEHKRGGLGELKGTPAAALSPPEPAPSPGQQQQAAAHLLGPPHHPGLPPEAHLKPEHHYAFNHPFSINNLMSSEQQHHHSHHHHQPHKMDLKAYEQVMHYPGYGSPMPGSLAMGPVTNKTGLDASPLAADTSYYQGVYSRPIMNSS

Assay [15] is described as follows: ATG_FoxO_CIS: Attagene CIS-FACTORIAL HepG2 Assay for human Forkhead box O (FoxO) (AID 2282943). The settings on record: HepG2 Attagene cis-reporter, FoxO element, mRNA; actives raise or lower the signal. Summed up: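 Endogenous transcription factor activity read from multiplexed cis-promoter reporter transcripts in transiently transfected HepG2, 24 h after dosing. Reporter RNA measured via RT-PCR plus capillary electrophoresis of FAM-labeled products; gain or loss relative to DMSO.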

The nature of assay [16]: ATG_GATA_CIS: Attagene CIS-FACTORIAL HepG2 Assay for human GATA Binding Protein (AID 2282944). The settings on record: HepG2 GATA cis-element reporter, Attagene multiplex mRNA; actives raise or lower the signal. A digest of the protocol:
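Endogenous transcription factor activity was captured through cis-promoter-driven reporters in transfected HepG2 cells. After 24 h exposure, reporter transcripts were quantified by RT-PCR with fluorescent capillary electrophoresis, and responses fitted both directions against DMSO.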

Assay [17] in a line: ATG_GLI_CIS: Attagene CIS-FACTORIAL HepG2 Assay for human Zinc Finger Protein GLI1 (AID 2282945). The settings on record: HepG2, Attagene cis-factorial reporter mRNA, GLI element; actives raise or lower the signal. A digest of the protocol:
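Bidirectional curve fits relative to DMSO, using reporter mRNA levels from RT-PCR plus capillary electrophoresis. Cells were HepG2 transiently carrying cis-regulated reporter constructs, harvested 24 h after dosing.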

For assay [18], the target named is Bile acid receptor (Homo sapiens) (UniProt Q96RI1). Briefly: ATG_IR1_CIS: Attagene CIS-FACTORIAL HepG2 Assay for human Nuclear Receptor Subfamily 1 Group H Member 4 (NR1H4), IR1 submotif (AID 2282946). The settings on record: IR1 reporter transcription, actives raise or lower the signal. A digest of the protocol: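 HepG2 cells transiently transfected with multiplexed cis-element reporter units read endogenous transcription factor activity. After 24 h compound exposure, reporter mRNA was quantified by RT-PCR, fluorescent labelling, HpaI digestion and capillary electrophoresis; bidirectional fitting versus DMSO baseline.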
Sequence of Bile acid receptor (Homo sapiens) (Q96RI1 whole entry, looked up): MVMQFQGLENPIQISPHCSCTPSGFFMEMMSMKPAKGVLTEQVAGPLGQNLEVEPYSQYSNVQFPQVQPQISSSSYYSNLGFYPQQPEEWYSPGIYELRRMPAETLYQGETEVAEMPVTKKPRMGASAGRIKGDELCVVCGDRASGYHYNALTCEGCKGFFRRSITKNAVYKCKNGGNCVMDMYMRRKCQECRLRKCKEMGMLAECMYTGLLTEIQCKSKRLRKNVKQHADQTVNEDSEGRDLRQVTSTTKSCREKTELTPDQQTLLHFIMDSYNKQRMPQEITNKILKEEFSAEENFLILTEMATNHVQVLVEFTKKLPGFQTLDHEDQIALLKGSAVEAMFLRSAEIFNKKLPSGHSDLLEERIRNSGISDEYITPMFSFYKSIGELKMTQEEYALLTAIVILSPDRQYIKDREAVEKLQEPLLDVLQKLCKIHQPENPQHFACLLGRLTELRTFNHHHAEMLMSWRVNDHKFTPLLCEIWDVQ

Assay [19] in a line: ATG_GRE_CIS: Attagene CIS-FACTORIAL HepG2 Assay for human Glucocorticoid Response Elements (GRE) (AID 2282947). The settings on record: HepG2 GRE cis-reporter, Attagene multiplex mRNA; AC50: actives raise or lower the signal unless noted; outcome: actives raise or lower the signal unless noted. A digest of the protocol: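 Multiplexed cis-reporter mRNA induction, HepG2, 24 h post-dose. RT-PCR, FAM-labelled, HpaI-digested amplicons by CE. Bidirectional fit vs DMSO.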

Assay [20] is described as follows: ATG_ISRE_CIS: Attagene CIS-FACTORIAL HepG2 Assay for human Interferon Regulatory Factor 1 (IRF1) binding to an Interferon-Stimulated Response Element (ISRE) (AID 2282948). The settings on record: HepG2 ISRE cis-reporter (Attagene), mRNA transcription readout; actives raise or lower the signal. A digest of the protocol:
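Read-out: fluorescent RT-PCR products resolved by capillary electrophoresis, reporting endogenous transcription factor activity via ISRE-driven reporter mRNA in transfected HepG2 cells dosed for 24 h; gain or loss fitted relative to DMSO.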

Sequence of Aryl hydrocarbon receptor (Homo sapiens) (P35869 whole entry, looked up): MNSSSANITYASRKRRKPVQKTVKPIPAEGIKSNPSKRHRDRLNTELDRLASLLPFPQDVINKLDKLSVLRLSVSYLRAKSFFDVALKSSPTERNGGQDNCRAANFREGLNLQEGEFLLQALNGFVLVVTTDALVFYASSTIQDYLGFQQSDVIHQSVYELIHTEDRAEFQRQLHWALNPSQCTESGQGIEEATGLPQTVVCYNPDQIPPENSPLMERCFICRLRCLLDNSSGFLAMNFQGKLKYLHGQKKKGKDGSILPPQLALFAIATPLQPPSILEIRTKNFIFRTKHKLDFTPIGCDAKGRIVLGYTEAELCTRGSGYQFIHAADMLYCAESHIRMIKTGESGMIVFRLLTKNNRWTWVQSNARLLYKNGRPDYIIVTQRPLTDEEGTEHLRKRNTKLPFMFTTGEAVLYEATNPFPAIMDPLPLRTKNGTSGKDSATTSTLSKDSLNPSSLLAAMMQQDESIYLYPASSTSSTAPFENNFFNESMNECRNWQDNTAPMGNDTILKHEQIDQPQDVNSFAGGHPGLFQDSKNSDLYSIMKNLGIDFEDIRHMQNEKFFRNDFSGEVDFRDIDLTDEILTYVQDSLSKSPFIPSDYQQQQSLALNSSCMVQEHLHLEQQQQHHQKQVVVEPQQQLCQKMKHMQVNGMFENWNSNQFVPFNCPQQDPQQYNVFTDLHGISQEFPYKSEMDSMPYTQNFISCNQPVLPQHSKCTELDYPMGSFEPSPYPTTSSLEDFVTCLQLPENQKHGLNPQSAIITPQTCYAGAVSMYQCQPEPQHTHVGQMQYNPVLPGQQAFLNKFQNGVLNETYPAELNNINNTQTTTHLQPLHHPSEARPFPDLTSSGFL
Sequence of Retinoic acid receptor alpha (Homo sapiens) (P10276 whole entry, looked up): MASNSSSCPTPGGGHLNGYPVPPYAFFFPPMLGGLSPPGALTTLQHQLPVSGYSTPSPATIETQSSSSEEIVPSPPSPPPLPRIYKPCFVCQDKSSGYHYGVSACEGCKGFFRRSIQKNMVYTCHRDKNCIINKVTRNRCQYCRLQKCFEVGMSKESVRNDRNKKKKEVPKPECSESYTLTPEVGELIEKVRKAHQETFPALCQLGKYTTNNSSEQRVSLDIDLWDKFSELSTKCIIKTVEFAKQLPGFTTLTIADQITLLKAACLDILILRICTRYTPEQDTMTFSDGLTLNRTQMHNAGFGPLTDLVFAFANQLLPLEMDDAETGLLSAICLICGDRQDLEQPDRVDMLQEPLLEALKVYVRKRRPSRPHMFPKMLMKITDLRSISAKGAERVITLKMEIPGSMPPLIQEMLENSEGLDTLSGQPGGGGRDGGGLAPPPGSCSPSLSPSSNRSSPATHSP

In the case of `CCC(=O)C=Cc1ccc(OC)cc1`, the AC50 – broadly, the concentration at which the activity in the assay is half-maximal – in assay [1] is 68.2 µM (active); in assay [10] it was 100 µM (active); in assay [20], 100 µM (active). Further, the result in [2], in assay [3], in [4], in [5], in [6] and in assay [7] was inactive. Besides, the result in assay [8], in assay [9], in [11], in assay [12], in assay [13] and in assay [14] was inactive. Besides, the compound was called inactive in [15], in assay [16], in [17], in assay [18] and in [19].
For `FC(F)(F)N1C(F)(F)C(F)(F)OC(F)(F)C1(F)F`, the result in [1], in assay [2], in assay [3], in [4], in [5] and in [6] was inactive. The outcome in assay [7], in assay [8], in [9], in assay [10], in assay [11] and in assay [12] was inactive. In addition, the result in assay [13], in assay [14], in assay [15], in assay [16], in assay [17] and in assay [18] was inactive. Further, the compound was classed as inactive in assay [19] and in [20].
With `CCOC(=O)CN[C@@H](C(=O)N1CC[C@H]1C(=O)NCc1ccc(/C(N)=N/O)cc1)C1CCCCC1`, the compound was classed as inactive in [1], in assay [2], in [3], in assay [4], in assay [5] and in [6]. For the same compound, the result in [7], in [8], in assay [9], in [10], in [11] and in assay [12] was inactive. Moreover, the outcome in [13], in assay [14], in assay [15], in assay [16], in [17] and in assay [18] was inactive. In addition, the compound was called inactive in [19] and in assay [20].
Consider `C=CC(=O)OCCC(F)(F)C(F)(F)C(F)(F)C(F)(F)C(F)(F)C(F)(F)C(F)(F)C(F)(F)F`, for which the call in assay [1], in assay [2], in assay [3], in [4], in assay [5] and in assay [7] was inactive. The result in [8], in [9], in [10], in [11], in [13] and in [14] was inactive. Further, the compound was classed as inactive in assay [15], in assay [16], in assay [17], in assay [18], in [19] and in [20]. In addition, the concentration at half-maximal activity (AC50) in assay [6] was 15.2 µM (active); in [12], 22.6 µM (active).
`O=C(OC(=O)C(F)(F)C(F)(F)F)C(F)(F)C(F)(F)F`: the call in [1], in [2], in assay [3], in [4], in [5] and in assay [6] was inactive. In addition, the compound was called inactive in [7], in assay [8], in [9], in assay [10], in [11] and in assay [12]. In addition, the call in assay [13], in assay [14], in [15], in assay [16], in [17] and in [19] was inactive. Moreover, the outcome in assay [20] was inactive.
In the case of `CCC(=O)O`, the call in assay [1], in [2], in assay [3], in assay [4], in assay [5] and in [6] was inactive. Moreover, the outcome in assay [7], in [8], in assay [9], in assay [10], in assay [11] and in [12] was inactive. Moreover, the outcome in assay [13], in assay [14], in assay [15], in [16], in assay [17] and in assay [19] was inactive. Further, the call in assay [20] was inactive.
